Experimental data published in PubChem BioAssay (EPA / NIEHS).
Active and inactive are the calls of the source. How the source made its calls: active means hit-call score of the fitted dose curve at least 0.9, where 1 is the maximum; inactive means score below 0.9.

Read-out: Caspase-3 (Homo sapiens) (UniProt P42574)
Test: LTEA_HepaRG_CASP3: Life Technologies and Expression Analysis (LTEA) Assay for cysteine-aspartic acid protease (CASP3) using HepaRG (AID 2283477)
Settings: mRNA level, 48 h; actives raise or lower the signal
Protocol: LTEA_HepaRG is a cell based, multiplexed-readout assay that uses HepaRG, a human liver cell line, with measurements taken at 48 hours after chemical dosing on a 96-well plate.LTEA_HepaRG_CASP3 is one of 102 assay component(s) measured in the LTEA HepaRG cell culture assay. It is a marker of Cell proliferation, survival, death.Data from the assay component LTEA_HepaRG_CASP3 was analyzed into 1 endpoint. This assay endpoint, LTEA_HepaRG_CASP3, was analyzed with bidirectional fitting relative to DMSO as the negative control and baseline of activity. Using a type of inducible reporter, measures of mRNA induction for gain or loss-of-signal activity can be used to understand regulation of transcription factor activity. To generalize the intended target to other relatable targets, this assay endpoint is annotated to the protease intended target family, where the subfamily is cysteine protease.
A total of 1060 chemcials from the ToxCast library were tested in eight-point concentration-response experiments. Cell culture and cytotoxicity assays were conducted at Thermo Fisher Scientific's Custom Services facility (Madison, WI). A single lot of human HepaRG cells (Thermo Fisher Scientific, Frederick, MD) was used for the cell culture experiments. 96-well format collagen type I coated plates of human HepaRG cells were prepared using established methods. Briefly, cryopreserved HepaRG cells were thawed, plated at a density of approximately 100,000 cells/well in HepaRG Thaw, Plate, and General Purpose media (HPRG770, Thermo Fisher Scientific), and incubated for 48 hours. 0.5% DMSO was selected as vehicle control to balance the requisite need of DMSO in HepaRG cultures to maintain differentiation (for example, baseline metabolism, proportions of hepatocytes vs. cholangiocytes), while enabling further hepatic receptor pathway activation (for example, PXR and CAR) in response to chemical exposure. 48 hours after plating, the culture medium was replaced with HepaRG Serum-Free Incudtion Media. Cells were exposed to each test chemical in duplicate and maintained in CO2 incubators for another 48 hours. Chemical plates were thawed to room temperature and 200x concentrations of treatment groups were prepared. 8-point conentration-reponse curves were made with the highest exposure at 100 uM, followed by half-log dilutions, all in 0.5% DMSO. Each test plate contained variouse controls, induction positive controls (1mM phenobarbital), cytotoxicity positive controls ([…] aflatoxin B1), vehicle controls (0.5% DMSO), and total lysis controls (0.5% DMSO). Cell morphology images were taken using an Essen IncuCyte FLR automated microscope, with six 96-well plates imaged in about 24 minutes. Images were captured and exported and JPEG files. Spent culture media was transfered to black-well plates for the LDH assay, and remaining media was sorted at -80 C for later use. Cells were treated with RLT buffer and frozen until shipped for gene expression analysis. Total RNA was isolated from the cell suspension in 75 uL of Buffer RLT (Qiagen, Germantown, MD 20874) by Quintiles/Expression Analysis (Durham, NC) using a custom isolation procedure. Total RNA from each plate well was transferred to a preamplification plate. Fluidigm's 96.96 Dynamic ArrayTM (Fluidigm, Amsterdam, the Netherlands) technology was used for gene expression analyses by quantitative reverse transcription polymerase chain reaction (qRT-PCR, performed by Quintiles/Expression Analysis, Durham, NC)89. Standard TaqManTM Assays (Applied Biosystems/ThermoFisher Scientific, Foster City, CA) were used to assess the expression of 93 genes selected based on their selectivity and sensitivity to important hepatic receptors known to be modulated by environmental chemicals; importance in human hepatocyte functionality; and hepatotoxicity. […]

Caspase-3 (Homo sapiens), sequence (P42574 whole entry, looked up): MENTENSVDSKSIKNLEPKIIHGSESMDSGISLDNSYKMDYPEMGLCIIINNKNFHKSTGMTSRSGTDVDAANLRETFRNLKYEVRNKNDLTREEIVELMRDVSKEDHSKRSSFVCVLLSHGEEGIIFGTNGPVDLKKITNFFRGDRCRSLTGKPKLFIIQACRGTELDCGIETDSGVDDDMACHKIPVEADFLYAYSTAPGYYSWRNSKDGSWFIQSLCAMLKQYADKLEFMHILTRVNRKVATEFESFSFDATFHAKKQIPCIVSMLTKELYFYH

SMILES	outcome	AC50
CCSC(=O)N(CC)C1CCCCC1	inactive	
CC(c1ccc(O)cc1)(c1ccc(O)cc1)c1ccc(O)cc1		87.5 µM (active)
CCOP(=S)(OCC)SCSC(C)(C)C	inactive	
O=C(NC(=O)c1cc(F)c(F)cc1Cl)Nc1cc(F)ccc1N1CCC(C(=O)O)CC1	inactive	
CCC(C)(CC)c1cc(NC(=O)c2c(OC)cccc2OC)on1	inactive	
Oc1ccc(C(c2ccc(O)cc2)(C(F)(F)F)C(F)(F)F)cc1	inactive	
CCNc1nc(NC(C)C)nc(SC)n1	inactive	
O=NN(c1ccccc1)c1ccccc1	inactive	
Cc1ccccc1O	inactive	
c1ccc(-c2ccccc2)cc1	inactive	
CC#Cc1cc(C)nc(Nc2ccccc2)n1	inactive	
Cc1cccc([N+](=O)[O-])c1	inactive	
Clc1ccc(Cl)cc1	inactive	
CN(C)c1nc(=O)n(C2CCCCC2)c(=O)n1C	inactive	
O=C(O)C(F)(F)C(F)(F)C(F)(F)C(F)(F)C(F)(F)F		9.92 µM (active)
C[C@]12CCC(=O)C=C1CC[C@@H]1[C@@H]2CC[C@@]2(C)[C@H]1CC[C@]2(C)O	inactive	
Nn1cnnc1	inactive	
ClC1=C(Cl)[C@]2(Cl)[C@@H]3[C@@H]4C[C@@H]([C@H]5O[C@@H]45)[C@@H]3[C@@]1(Cl)C2(Cl)Cl		0.0261 µM (active)
Oc1c(Cl)c(Cl)c(Cl)c(Cl)c1Cl		6.5 µM (active)
Cc1cccc(C)c1N	inactive	

SMILES	outcome	AC50
CCCCCCOC(=O)c1ccccc1C(=O)OCCCCCC	inactive	
Oc1ccc(Cl)cc1Cl	inactive	
ClC1=C(Cl)[C@]2(Cl)[C@@H]3[C@@H](Cl)[C@H]4O[C@H]4[C@@H]3C1(Cl)C2(Cl)Cl	inactive	
Clc1ccc(C(c2ccccc2Cl)C(Cl)(Cl)Cl)cc1 (stereo not given)	inactive	
O=C(N[C@H]1CN2CCC1CC2)c1cc2ccoc2cn1	inactive	
CCOCCOC(C)=O	inactive	
C=CC(=O)NCNC(=O)C=C	inactive	
CCCN(CCC)N=O	inactive	
c1cc2ccc3cccc4ccc(c1)c2c34	inactive	
CO/C=C(/C(=O)OC)c1ccccc1COc1cccc(C(F)(F)F)n1	inactive	
CC(C)(c1ccccc1)c1ccc(O)cc1	inactive	
O=C(O)C(F)(F)C(F)(F)C(F)(F)C(F)(F)C(F)(F)C(F)(F)C(F)(F)C(F)(F)F	inactive	
CC(C)(O)C(=O)Nc1ccc([N+](=O)[O-])c(C(F)(F)F)c1	inactive	
Cc1ccccc1CO[C@@H]1C[C@@]2(C(C)C)CC[C@]1(C)O2	inactive	
O=S(=O)(O)C(F)(F)C(F)(F)C(F)(F)C(F)(F)C(F)(F)C(F)(F)F	inactive	
CCCCCCCCOC(=O)c1ccccc1C(=O)OCCCCCCCC	inactive	
COc1ccc(O)c(C(C)(C)C)c1	inactive	
CC1=C2C[C@H]3[C@@H](CC=C4C[C@@H](O)CC[C@@]43C)[C@@H]2CC[C@]12O[C@@H]1C[C@H](C)CN[C@H]1[C@H]2C	inactive	
CCC(C)c1cc([N+](=O)[O-])cc([N+](=O)[O-])c1O (stereo not given)	inactive	
CCC(C)(c1ccc(O)cc1)c1ccc(O)cc1	inactive	
